# What was measured:
# Assay in all cases: DAPPL (digital affinity profiling via proximity ligation, sequencing); 10 mM Tris-HCl pH 7.5, 50 mM NaCl, 1 mM DTT, 4% glycerol, room temperature, 30 min; GST-TFs on glutathione beads, 16-mer random dsDNA library, 0.1% formaldehyde crosslink after washing; high values mean tight binding
# FLI1 = molecular target: T1, FLI1 (Homo sapiens, UniProt Q01543 1-452); conditions: protein: recombinant; tags: N-terminal GST; dsDNA, one strand shown
# T1 sequence: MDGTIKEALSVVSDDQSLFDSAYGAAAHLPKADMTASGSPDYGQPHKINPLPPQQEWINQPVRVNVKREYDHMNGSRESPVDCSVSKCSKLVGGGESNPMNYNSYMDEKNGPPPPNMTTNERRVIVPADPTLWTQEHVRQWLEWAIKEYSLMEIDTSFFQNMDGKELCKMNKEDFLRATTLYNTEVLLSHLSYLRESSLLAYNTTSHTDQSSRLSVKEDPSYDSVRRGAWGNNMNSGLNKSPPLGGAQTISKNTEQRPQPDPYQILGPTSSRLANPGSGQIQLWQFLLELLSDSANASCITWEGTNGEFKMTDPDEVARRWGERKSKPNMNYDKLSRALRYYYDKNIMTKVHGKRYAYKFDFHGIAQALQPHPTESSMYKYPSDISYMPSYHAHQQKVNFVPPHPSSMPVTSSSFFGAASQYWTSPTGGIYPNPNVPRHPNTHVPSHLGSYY
# In short: (§1)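 Pools of DNA-barcoded human transcription factors, expressed in yeast as GST fusions on glutathione beads and combined with a tag-only sample, were incubated with 200 nmole of a 16-mer random double-stranded DNA library. Incubation took 30 min at room temperature in Tris/NaCl/DTT/glycerol buffer and was followed by washing, 0.1% formaldehyde crosslinking, proximity ligation (BsaI/T4 ligase, 1 h, 37 °C), PCR amplification and sequencing on an Illumina NextSeq500. Binding signal is the ratio of a hexamer's read frequency for a factor to its frequency for the tag-only sample.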
# ELK1 = molecular target: T2, ELK1 (Homo sapiens, UniProt P19419 1-428); conditions: protein: recombinant; tags: N-terminal GST; dsDNA, one strand shown
# T2 sequence: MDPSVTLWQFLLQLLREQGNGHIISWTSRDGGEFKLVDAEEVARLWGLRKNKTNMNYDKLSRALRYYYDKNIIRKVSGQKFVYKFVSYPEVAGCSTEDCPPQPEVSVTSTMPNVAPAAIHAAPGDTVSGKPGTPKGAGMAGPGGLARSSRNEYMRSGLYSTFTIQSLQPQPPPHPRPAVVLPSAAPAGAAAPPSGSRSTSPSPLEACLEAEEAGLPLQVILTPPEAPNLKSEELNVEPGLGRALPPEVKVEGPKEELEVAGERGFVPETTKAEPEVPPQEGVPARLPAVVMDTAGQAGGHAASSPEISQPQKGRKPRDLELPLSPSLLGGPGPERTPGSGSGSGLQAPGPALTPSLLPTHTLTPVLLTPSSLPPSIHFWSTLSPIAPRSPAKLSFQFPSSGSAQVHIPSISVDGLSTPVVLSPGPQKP
# In short: as §1
# GABPA = molecular target: T3, GABPA (Homo sapiens, UniProt Q06546 1-454); conditions: protein: recombinant; tags: N-terminal GST; dsDNA, one strand shown
# T3 sequence: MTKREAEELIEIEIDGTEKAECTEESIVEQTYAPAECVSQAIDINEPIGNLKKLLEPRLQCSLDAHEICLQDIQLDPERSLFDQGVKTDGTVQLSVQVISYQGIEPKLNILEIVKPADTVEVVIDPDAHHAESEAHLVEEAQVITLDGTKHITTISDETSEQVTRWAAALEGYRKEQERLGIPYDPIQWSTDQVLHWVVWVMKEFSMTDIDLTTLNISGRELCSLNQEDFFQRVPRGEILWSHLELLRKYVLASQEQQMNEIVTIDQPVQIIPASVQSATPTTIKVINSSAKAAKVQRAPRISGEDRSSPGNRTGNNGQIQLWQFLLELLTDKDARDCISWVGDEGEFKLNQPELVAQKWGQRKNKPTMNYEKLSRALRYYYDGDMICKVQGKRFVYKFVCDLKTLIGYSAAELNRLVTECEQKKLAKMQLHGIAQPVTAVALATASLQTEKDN
# In short: as §1
# ERG = molecular target: T4, ERG (Homo sapiens, UniProt P11308 1-479); conditions: protein: recombinant; tags: N-terminal GST; dsDNA, one strand shown
# T4 sequence: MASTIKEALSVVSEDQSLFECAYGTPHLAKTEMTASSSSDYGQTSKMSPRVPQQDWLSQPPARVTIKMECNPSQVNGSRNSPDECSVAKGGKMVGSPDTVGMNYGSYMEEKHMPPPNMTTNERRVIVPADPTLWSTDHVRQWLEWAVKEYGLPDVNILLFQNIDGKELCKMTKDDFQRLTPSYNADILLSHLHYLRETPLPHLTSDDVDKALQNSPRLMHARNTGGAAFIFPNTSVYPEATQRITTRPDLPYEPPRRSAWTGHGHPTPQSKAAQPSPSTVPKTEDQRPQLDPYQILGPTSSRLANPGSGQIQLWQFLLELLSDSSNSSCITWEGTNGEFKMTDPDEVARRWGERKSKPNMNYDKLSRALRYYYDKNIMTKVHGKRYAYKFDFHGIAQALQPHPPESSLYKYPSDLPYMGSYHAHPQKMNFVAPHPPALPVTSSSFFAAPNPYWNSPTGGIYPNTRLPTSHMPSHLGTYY
# In short: as §1
# ELF1 = ELF1 (Homo sapiens, UniProt P32519 1-619); conditions: protein: recombinant; tags: N-terminal GST; dsDNA, one strand shown
# Sequence of ELF1 (P32519 whole entry): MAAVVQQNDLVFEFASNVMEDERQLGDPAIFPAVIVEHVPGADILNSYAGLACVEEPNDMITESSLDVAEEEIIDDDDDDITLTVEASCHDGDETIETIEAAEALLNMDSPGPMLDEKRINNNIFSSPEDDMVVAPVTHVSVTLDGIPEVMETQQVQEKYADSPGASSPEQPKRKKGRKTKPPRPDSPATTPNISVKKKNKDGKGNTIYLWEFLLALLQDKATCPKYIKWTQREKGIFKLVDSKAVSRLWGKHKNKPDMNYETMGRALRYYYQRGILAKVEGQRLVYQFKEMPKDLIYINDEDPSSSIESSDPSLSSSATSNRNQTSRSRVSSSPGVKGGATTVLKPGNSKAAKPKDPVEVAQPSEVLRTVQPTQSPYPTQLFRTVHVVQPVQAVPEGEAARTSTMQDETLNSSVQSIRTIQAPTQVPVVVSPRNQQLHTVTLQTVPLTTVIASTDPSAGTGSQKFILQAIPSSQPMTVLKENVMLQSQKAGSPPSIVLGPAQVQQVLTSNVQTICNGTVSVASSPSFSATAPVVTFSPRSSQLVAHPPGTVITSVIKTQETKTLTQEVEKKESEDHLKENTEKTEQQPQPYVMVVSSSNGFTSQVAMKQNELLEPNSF
# In short: as §1
# EHF = molecular target: T5, EHF (Homo sapiens, UniProt Q9NZC4 1-300); conditions: protein: recombinant; tags: N-terminal GST; dsDNA, one strand shown
# T5 sequence: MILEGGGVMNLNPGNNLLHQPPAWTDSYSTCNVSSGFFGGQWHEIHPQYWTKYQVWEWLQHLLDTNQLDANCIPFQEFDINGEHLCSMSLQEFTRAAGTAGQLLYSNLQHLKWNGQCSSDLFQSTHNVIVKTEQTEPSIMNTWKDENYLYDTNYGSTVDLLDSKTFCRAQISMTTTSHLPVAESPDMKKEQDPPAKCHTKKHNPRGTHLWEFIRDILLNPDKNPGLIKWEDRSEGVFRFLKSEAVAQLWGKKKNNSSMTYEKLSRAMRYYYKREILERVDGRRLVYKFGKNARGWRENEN
# In short: as §1
# SPI1 = SPI1 (Homo sapiens, UniProt P17947 1-270); conditions: protein: recombinant; tags: N-terminal GST; dsDNA, one strand shown
# In short: as §1
# SPIB = SPIB (Homo sapiens, UniProt Q01892 1-262); conditions: protein: recombinant; tags: N-terminal GST; dsDNA, one strand shown
# Sequence of SPIB (Q01892 whole entry): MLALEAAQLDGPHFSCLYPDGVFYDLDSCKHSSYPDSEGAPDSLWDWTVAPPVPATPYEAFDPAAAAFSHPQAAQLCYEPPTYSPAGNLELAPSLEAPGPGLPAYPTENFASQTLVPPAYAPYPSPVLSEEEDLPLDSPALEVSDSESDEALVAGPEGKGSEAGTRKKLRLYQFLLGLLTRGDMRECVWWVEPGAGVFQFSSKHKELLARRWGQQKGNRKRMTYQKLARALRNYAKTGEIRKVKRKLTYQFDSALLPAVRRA
# In short: as §1
# ELK3 = molecular target: T6, ELK3 (Homo sapiens, UniProt P41970 1-407); conditions: protein: recombinant; tags: N-terminal GST; dsDNA, one strand shown
# T6 sequence: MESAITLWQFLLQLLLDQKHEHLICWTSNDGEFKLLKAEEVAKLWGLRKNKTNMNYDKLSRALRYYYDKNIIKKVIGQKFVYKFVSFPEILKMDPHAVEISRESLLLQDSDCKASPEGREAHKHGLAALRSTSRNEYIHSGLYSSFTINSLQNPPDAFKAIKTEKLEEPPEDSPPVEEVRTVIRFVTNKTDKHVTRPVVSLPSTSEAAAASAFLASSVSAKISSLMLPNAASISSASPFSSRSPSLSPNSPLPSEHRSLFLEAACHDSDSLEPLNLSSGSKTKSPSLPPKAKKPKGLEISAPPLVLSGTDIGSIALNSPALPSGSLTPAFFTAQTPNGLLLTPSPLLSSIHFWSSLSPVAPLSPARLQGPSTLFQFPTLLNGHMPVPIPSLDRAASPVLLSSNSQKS
# In short: as §1
# FEV = molecular target: T7, FEV (Homo sapiens, UniProt Q99581 1-238); conditions: protein: recombinant; tags: N-terminal GST; dsDNA, one strand shown
# T7 sequence: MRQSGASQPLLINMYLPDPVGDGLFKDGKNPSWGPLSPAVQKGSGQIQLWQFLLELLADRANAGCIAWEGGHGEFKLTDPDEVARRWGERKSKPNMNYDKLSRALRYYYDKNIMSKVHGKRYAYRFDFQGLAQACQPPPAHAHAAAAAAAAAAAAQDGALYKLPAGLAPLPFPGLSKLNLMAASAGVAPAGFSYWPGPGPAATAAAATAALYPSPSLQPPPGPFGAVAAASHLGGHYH
# In short: as §1
# ETV5 = ETV5 (Homo sapiens, UniProt P41161 1-510); conditions: protein: recombinant; tags: N-terminal GST; dsDNA, one strand shown
# Sequence of ETV5 (P41161 whole entry): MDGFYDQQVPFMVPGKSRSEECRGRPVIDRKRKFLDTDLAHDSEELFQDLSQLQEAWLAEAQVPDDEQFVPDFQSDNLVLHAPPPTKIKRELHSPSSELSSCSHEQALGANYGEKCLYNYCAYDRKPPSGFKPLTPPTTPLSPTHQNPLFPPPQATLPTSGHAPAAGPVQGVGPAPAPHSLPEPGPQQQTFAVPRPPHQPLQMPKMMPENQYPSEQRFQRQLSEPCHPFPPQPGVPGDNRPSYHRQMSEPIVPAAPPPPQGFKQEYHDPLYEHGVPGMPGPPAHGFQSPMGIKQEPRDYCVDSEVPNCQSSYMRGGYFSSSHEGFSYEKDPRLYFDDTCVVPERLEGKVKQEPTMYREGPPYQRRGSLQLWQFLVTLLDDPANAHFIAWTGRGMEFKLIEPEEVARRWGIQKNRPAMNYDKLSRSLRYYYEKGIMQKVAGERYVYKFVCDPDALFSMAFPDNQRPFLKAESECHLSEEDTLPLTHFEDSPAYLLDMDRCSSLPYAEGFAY
# In short: as §1
# HSF1 = HSF1 (Homo sapiens, UniProt Q00613 1-529); conditions: protein: recombinant; tags: N-terminal GST; chain copies: 3; dsDNA, one strand shown
# Sequence of HSF1 (Q00613 whole entry): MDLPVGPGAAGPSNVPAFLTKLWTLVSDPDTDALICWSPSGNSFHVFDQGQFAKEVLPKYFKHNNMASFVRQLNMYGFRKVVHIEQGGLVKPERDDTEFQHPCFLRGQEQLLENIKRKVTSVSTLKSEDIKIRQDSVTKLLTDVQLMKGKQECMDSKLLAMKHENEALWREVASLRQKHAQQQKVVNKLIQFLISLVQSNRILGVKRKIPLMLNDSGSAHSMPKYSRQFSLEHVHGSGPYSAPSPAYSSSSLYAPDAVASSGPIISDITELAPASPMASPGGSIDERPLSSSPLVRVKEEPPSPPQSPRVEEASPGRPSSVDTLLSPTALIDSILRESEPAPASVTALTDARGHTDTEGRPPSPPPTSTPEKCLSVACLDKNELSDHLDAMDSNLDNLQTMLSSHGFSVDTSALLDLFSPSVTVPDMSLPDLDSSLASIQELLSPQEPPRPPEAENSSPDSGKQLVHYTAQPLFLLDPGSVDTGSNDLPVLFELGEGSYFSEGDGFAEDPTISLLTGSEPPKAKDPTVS
# In short: as §1
# SPIC = molecular target: T8, SPIC (Homo sapiens, UniProt Q8N5J4 1-248); conditions: protein: recombinant; tags: N-terminal GST; dsDNA, one strand shown
# T8 sequence: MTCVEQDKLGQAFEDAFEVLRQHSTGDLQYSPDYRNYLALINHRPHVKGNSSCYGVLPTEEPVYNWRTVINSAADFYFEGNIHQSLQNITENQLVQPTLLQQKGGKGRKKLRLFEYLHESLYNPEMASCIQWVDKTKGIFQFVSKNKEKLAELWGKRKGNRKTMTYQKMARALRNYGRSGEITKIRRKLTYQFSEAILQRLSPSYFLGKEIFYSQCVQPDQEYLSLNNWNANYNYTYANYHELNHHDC
# In short: as §1
# ELF4 = ELF4 (Homo sapiens, UniProt Q99607 1-663); conditions: protein: recombinant; tags: N-terminal GST; dsDNA, one strand shown
# Sequence of ELF4 (Q99607 whole entry): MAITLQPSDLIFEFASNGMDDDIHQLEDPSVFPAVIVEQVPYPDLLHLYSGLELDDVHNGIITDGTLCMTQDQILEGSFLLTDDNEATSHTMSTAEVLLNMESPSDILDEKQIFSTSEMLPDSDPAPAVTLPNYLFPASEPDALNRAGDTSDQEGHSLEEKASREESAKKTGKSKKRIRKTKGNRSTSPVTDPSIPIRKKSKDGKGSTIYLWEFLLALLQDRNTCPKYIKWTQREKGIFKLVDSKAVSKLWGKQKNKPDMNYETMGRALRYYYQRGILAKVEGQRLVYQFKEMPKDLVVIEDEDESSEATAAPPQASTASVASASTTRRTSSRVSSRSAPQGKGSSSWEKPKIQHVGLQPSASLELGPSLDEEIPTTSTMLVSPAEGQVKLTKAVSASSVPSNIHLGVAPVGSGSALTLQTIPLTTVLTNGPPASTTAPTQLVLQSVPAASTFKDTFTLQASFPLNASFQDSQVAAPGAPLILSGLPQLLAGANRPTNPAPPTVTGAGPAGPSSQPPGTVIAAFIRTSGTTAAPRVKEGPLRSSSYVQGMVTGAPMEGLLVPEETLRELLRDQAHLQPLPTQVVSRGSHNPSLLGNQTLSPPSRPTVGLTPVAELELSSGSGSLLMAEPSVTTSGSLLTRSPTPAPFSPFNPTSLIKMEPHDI
# In short: as §1
# ELK4 = molecular target: T9, ELK4 (Homo sapiens, UniProt P28324-2 1-405); conditions: protein: recombinant; tags: N-terminal GST; dsDNA, one strand shown
# T9 sequence: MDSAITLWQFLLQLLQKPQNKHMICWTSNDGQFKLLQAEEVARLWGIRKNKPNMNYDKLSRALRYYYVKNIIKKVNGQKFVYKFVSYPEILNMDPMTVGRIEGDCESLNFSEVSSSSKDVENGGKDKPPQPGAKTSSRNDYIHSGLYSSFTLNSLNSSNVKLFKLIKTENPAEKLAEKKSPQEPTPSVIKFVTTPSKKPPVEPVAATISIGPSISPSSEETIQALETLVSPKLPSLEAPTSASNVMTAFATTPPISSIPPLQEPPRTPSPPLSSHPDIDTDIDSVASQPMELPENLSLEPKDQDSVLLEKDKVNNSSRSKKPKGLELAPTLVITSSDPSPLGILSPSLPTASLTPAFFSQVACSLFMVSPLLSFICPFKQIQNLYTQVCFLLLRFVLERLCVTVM
# In short: as §1
# ETV2 = molecular target: T10, ETV2 (Homo sapiens, UniProt O00321 1-342); conditions: protein: recombinant; tags: N-terminal GST; dsDNA, one strand shown
# T10 sequence: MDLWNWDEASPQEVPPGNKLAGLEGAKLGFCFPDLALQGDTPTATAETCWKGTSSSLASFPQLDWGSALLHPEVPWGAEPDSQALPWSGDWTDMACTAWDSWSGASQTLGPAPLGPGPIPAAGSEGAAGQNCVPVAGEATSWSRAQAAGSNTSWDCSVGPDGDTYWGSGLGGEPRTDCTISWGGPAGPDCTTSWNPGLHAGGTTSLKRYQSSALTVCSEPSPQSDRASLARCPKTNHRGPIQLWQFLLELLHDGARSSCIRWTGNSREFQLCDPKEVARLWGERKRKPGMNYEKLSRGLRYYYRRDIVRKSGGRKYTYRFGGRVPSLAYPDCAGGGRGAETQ
# In short: as §1
# ELF3 = molecular target: T11, ELF3 (Homo sapiens, UniProt P78545 1-371); conditions: protein: recombinant; tags: N-terminal GST; dsDNA, one strand shown
# T11 sequence: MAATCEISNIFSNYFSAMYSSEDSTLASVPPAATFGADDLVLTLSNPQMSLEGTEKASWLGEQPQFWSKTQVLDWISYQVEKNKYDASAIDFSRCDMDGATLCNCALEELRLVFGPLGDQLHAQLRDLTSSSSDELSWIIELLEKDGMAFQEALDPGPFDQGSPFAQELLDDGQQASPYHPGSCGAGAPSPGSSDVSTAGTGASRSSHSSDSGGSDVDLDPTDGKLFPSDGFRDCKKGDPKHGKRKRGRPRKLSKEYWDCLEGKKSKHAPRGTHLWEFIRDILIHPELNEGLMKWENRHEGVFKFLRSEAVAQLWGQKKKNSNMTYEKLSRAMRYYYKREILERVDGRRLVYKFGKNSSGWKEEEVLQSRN
# In short: as §1
# CRX = CRX (Homo sapiens, UniProt O43186 1-299); conditions: protein: recombinant; tags: N-terminal GST; dsDNA, one strand shown
# Sequence of CRX (O43186 whole entry): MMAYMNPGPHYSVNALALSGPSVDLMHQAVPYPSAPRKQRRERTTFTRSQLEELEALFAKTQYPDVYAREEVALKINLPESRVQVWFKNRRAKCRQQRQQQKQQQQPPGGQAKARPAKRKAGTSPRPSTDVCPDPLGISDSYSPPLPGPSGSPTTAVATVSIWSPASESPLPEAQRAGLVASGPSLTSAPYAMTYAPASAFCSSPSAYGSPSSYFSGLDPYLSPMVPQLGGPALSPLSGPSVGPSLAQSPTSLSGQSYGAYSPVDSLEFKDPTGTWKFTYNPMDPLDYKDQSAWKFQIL
# In short: as §1
# ETV1 = ETV1 (Homo sapiens, UniProt P50549 1-477); conditions: protein: recombinant; tags: N-terminal GST; dsDNA, one strand shown
# Sequence of ETV1 (P50549 whole entry): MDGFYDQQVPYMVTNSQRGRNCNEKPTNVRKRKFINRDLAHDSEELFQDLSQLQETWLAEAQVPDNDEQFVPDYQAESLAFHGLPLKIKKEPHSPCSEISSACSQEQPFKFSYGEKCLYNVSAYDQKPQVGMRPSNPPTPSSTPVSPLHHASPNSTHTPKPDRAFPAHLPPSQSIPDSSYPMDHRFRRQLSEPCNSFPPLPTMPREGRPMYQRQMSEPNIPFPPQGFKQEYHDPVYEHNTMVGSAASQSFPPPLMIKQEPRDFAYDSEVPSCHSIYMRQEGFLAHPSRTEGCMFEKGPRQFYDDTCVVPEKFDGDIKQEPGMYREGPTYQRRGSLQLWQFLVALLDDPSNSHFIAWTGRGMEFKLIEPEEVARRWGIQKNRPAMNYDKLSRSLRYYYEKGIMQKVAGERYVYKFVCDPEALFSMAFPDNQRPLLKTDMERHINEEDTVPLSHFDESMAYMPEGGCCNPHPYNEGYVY
# In short: as §1
sequence,measurement,setting,value
TCTATC,binding signal,FLI1,"1.25 fold enrichment (6-mer frequency, TF over GST control)"
same,binding signal,ELK1,"1.27 fold enrichment (6-mer frequency, TF over GST control)"
same,binding signal,GABPA,"1.21 fold enrichment (6-mer frequency, TF over GST control)"
same,binding signal,ERG,"1.21 fold enrichment (6-mer frequency, TF over GST control)"
same,binding signal,ELF1,"1.25 fold enrichment (6-mer frequency, TF over GST control)"
same,binding signal,EHF,"1.19 fold enrichment (6-mer frequency, TF over GST control)"
same,binding signal,SPI1,"1.22 fold enrichment (6-mer frequency, TF over GST control)"
same,binding signal,SPIB,"1.17 fold enrichment (6-mer frequency, TF over GST control)"
same,binding signal,ELK3,"1.37 fold enrichment (6-mer frequency, TF over GST control)"
same,binding signal,FEV,"1.16 fold enrichment (6-mer frequency, TF over GST control)"
same,binding signal,ETV5,"1.19 fold enrichment (6-mer frequency, TF over GST control)"
same,binding signal,HSF1,"1.43 fold enrichment (6-mer frequency, TF over GST control)"
same,binding signal,SPIC,"1.23 fold enrichment (6-mer frequency, TF over GST control)"
same,binding signal,ELF4,"1.25 fold enrichment (6-mer frequency, TF over GST control)"
same,binding signal,ELK4,"1.24 fold enrichment (6-mer frequency, TF over GST control)"
same,binding signal,ETV2,"1.27 fold enrichment (6-mer frequency, TF over GST control)"
same,binding signal,ELF3,"1.29 fold enrichment (6-mer frequency, TF over GST control)"
same,binding signal,CRX,"1.32 fold enrichment (6-mer frequency, TF over GST control)"
same,binding signal,ETV1,"1.16 fold enrichment (6-mer frequency, TF over GST control)"
